Results from PubChem BioAssay (EPA / NIEHS).
“And” between values parts separate entries of the source, which are not always exact repeats. Equal values may be shown once. Results filed as inconclusive are left out. The source holds several records for some structures; these can differ, active in one and inactive in another. The source made the active and inactive calls. How the source made its calls, unless noted: active means hit-call score of the fitted dose curve at least 0.9, where 1 is the maximum; inactive means score below 0.9.

How the values were obtained:
[1] = read-out: Interleukin-8 (IL8), CXCL8 (gene 3576); experiment: BSK_3C_IL8: BioMAP Diversity Plus: 3C Assay for Interleukin-8 (IL8) Biomarker Activity (AID 2283020); conditions: primary human endothelial cells (HUVEC); actives raise or lower the signal
Method in brief: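 Primary human umbilical vein endothelial cells (3C system) were exposed to test chemical for 24 h, then IL-8 was quantified by ELISA. Responses were fitted bidirectionally against DMSO vehicle as baseline.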

[2] = read-out: Monokine induced gamma interferon (MIG), CXCL9 (gene 4283); experiment: BSK_3C_MIG: BioMAP Diversity Plus: 3C Assay for Monokine induced gamma interferon (MIG) Biomarker Activity (AID 2283021); conditions: primary human endothelial cells (HUVEC); actives raise or lower the signal;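 on AC50: MIG protein level measured by immunoassay in the treated endothelial cultures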
Method in brief: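 Primary human umbilical vein endothelial cells in the 3C system were exposed to chemical for 24 h, after which MIG was quantified by ELISA. Activity was fitted bidirectionally against DMSO as negative control and baseline.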

[3] = BSK_3C_SRB: Viability Assessment in the BioMAP Diversity Plus: 3C Assay (AID 2283023); conditions: primary human endothelial cells (HUVEC);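 further: cells read 24 h after compound dosing; fitted both ways against DMSO so a hit may be signal rise or drop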
Method in brief: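 HUVEC, 24 h post-dose; 10% TCA fix, 0.1% SRB stain, A560 nm. Bidirectional curve fit vs DMSO negative control.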

[4] = BSK_3C_Vis: BioMAP Diversity Plus: 3C Assay for Morphology Visualization (AID 2283025); conditions: primary human endothelial cells (HUVEC);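 further: fitted both ways so gain or loss versus DMSO counts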
Method in brief: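 Human umbilical vein endothelial cells in the 3C system were imaged by light microscopy 24 h after chemical dosing to record cell morphology. Activity was fitted bidirectionally against DMSO as negative control and baseline; the endpoint serves as a background control.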

[5] = read-out: Pselectin, SELP (gene 6403); experiment: BSK_4H_Pselectin: BioMAP Diversity Plus: 4H Assay for Pselectin Biomarker Activity (AID 2283026); conditions: primary human endothelial cells (HUVEC); actives raise or lower the signal
Method in brief: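 Primary human umbilical vein endothelial cells were exposed to test chemical for 24 h, then cell-surface P-selectin was quantified by ELISA. Activity was fitted bidirectionally against DMSO as negative control and baseline.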

[6] = BSK_BE3C_SRB: Viability Assessment in the BioMAP Diversity Plus: BE3C Assay (AID 2283028); conditions: primary human bronchial epithelial cells;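 on AC50: fitted both ways so AC50 may mark signal gain or loss versus DMSO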
Method in brief: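 Primary human bronchial epithelium; chemical dosing, 24 h; 10% TCA fix, 0.1% SRB stain, A560; bidirectional fit vs DMSO baseline.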

[7] = read-out: Thrombomodulin, THBD (gene 7056); experiment: BSK_3C_Thrombomodulin: BioMAP Diversity Plus: 3C Assay for Thrombomodulin Biomarker Activity (AID 2283029); conditions: primary human endothelial cells (HUVEC); actives raise or lower the signal
Method in brief: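 Primary human umbilical vein endothelial cells (3C system) were exposed to chemical for 24 h, then thrombomodulin levels were measured by ELISA. Activity was fitted bidirectionally against the DMSO negative control as baseline.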

[8] = read-out: Urokinase-type plasminogen activator receptor (uPAR), PLAUR (gene 5329); experiment: BSK_4H_uPAR: BioMAP Diversity Plus: 4H Assay for Urokinase-type plasminogen activator receptor (uPAR) Biomarker Activity (AID 2283030); conditions: primary human endothelial cells (HUVEC); actives raise or lower the signal
Method in brief: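 HUVEC, 24 h post-dose; uPAR by ELISA; bidirectional fit vs DMSO baseline.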

[9] = read-out: Vascular endothelial growth factor receptor 2 (Homo sapiens) (UniProt P35968); experiment: BSK_4H_VEGFRII: BioMAP Diversity Plus: 4H Assay for Vascular endothelial growth factor receptor 2 (VEGFR2) Biomarker Activity (AID 2283031); conditions: primary human endothelial cells (HUVEC); actives raise or lower the signal;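 on AC50: cell-surface VEGFR2 protein level quantified by ELISA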
Method in brief: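 HUVEC (human primary), 4H system; 24 h post-dose; VEGFRII by ELISA; bidirectional curve fit vs DMSO baseline; gain or loss of signal scored.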

[10] = read-out: Human Leukocyte Antigen - DR isotype (HLADR), HLA-DRA (gene 3122); experiment: BSK_BE3C_HLADR: BioMAP Diversity Plus: BE3C Assay for Human Leukocyte Antigen - DR isotype (HLADR) Biomarker Activity (AID 2283032); conditions: primary human bronchial epithelial cells; actives raise or lower the signal
Method in brief: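 Human primary bronchial epithelial cells in the BE3C system were exposed to chemicals for 24 h, after which HLA-DR levels were quantified by ELISA. Activity was fitted bidirectionally, gain or loss of signal, against DMSO as negative control and baseline.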

[11] = read-out: Vascular cell adhesion molecule 1 (VCAM1), VCAM1 (gene 7412); experiment: BSK_4H_VCAM1: BioMAP Diversity Plus: 4H Assay for Vascular cell adhesion molecule 1 (VCAM1) Biomarker Activity (AID 2283033); conditions: primary human endothelial cells (HUVEC); actives raise or lower the signal
Method in brief: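 Primary human umbilical vein endothelial cells were exposed to chemicals for 24 h, after which VCAM-1 was quantified by ELISA. Responses were fitted bidirectionally against DMSO as negative control and activity baseline.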

[12] = read-out: Interferon-gamma inducible Protein 10 (IP10), CXCL10 (gene 3627); experiment: BSK_BE3C_IP10: BioMAP Diversity Plus: BE3C Assay for Interferon-gamma inducible Protein 10 (IP10) Biomarker Activity (AID 2283034); conditions: primary human bronchial epithelial cells; actives raise or lower the signal
Method in brief: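 Human primary bronchial epithelial cells were exposed to chemicals for 24 hours, after which IP-10 levels were measured by ELISA. Data were fitted bidirectionally against DMSO, which served as the negative control and activity baseline.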

[13] = read-out: Monokine induced gamma interferon (MIG), CXCL9 (gene 4283); experiment: BSK_BE3C_MIG: BioMAP Diversity Plus: BE3C Assay for Monokine induced gamma interferon (MIG) Biomarker Activity (AID 2283035); conditions: primary human bronchial epithelial cells; actives raise or lower the signal;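 further: MIG protein measured by ELISA in BE3C cultures after 24 h of dosing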
Method in brief: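 MIG level was determined by ELISA after 24 h chemical treatment of primary human bronchial epithelial cells. Values were fitted bidirectionally with DMSO as the negative control and activity baseline.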

[14] = read-out: Transforming growth factor beta 1 (TGFb1), TGFB1 (gene 7040); experiment: BSK_BE3C_TGFb1: BioMAP Diversity Plus: BE3C Assay for Transforming growth factor beta 1 (TGFb1) Biomarker Activity (AID 2283036); conditions: primary human bronchial epithelial cells; actives raise or lower the signal
Method in brief: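 Human primary bronchial epithelial cells (BE3C system) were dosed with chemical and TGF-b1 levels measured by ELISA at 24 h. Activity was fitted bidirectionally relative to DMSO negative control as baseline.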

[15] = read-out: Plasminogen activator inhibitor-1 (PAI1), SERPINE1 (gene 5054); experiment: BSK_BE3C_PAI1: BioMAP Diversity Plus: BE3C Assay for Plasminogen activator inhibitor-1 (PAI1) Biomarker Activity (AID 2283037); conditions: primary human bronchial epithelial cells; actives raise or lower the signal
Method in brief: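 Human primary bronchial epithelial cells were exposed to chemical for 24 h, then PAI-1 was quantified by ELISA. Activity was fitted bidirectionally relative to the DMSO negative control baseline.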

[16] = read-out: urokinase plasminogen activator (uPA), PLAU (gene 5328); experiment: BSK_BE3C_uPA: BioMAP Diversity Plus: BE3C Assay for urokinase plasminogen activator (uPA) Biomarker Activity (AID 2283038); conditions: primary human bronchial epithelial cells; actives raise or lower the signal;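 further: uPA protein level quantified by ELISA in cell cultures; uPA read one day after compound addition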
Method in brief: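 ELISA read-out of uPA in human lung primary bronchial epithelial cultures, 24 h post-dosing. Gain or loss of signal fitted bidirectionally relative to DMSO baseline; cytotoxicity checked in parallel cultures via SRB total protein stain.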

[17] = read-out: Urokinase-type plasminogen activator receptor (uPAR), PLAUR (gene 5329); experiment: BSK_BE3C_uPAR: BioMAP Diversity Plus: BE3C Assay for Urokinase-type plasminogen activator receptor (uPAR) Biomarker Activity (AID 2283039); conditions: primary human bronchial epithelial cells; actives raise or lower the signal
Method in brief: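 Primary human bronchial epithelial cells were dosed with chemical and harvested 24 h later; uPAR was quantified by ELISA. Activity was fitted bidirectionally against DMSO as negative control and baseline.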

[18] = read-out: Matrix Metallopeptidase 1 (MMP1), MMP1 (gene 4312); experiment: BSK_BE3C_MMP1: BioMAP Diversity Plus: BE3C Assay for Matrix Metallopeptidase 1 (MMP1) Biomarker Activity (AID 2283024); conditions: primary human bronchial epithelial cells; actives raise or lower the signal
Method in brief: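 Primary human bronchial epithelial cells were dosed with test chemicals, and MMP1 levels were measured by ELISA 24 h later. Data were fitted bidirectionally against DMSO as the negative control and activity baseline.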

[19] = BSK_4H_SRB: Viability Assessment in the BioMAP Diversity Plus: 4H Assay (AID 2283027); conditions: primary human endothelial cells (HUVEC);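 further: cells exposed to compound for 24 h before staining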;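 on AC50: curves fitted both ways versus DMSO so AC50 may be loss or gain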
Method in brief: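 Absorbance at 560 nm of SRB-stained total protein served as the viability read-out in confluent primary human umbilical vein endothelium 24 h after chemical treatment. Curves were fitted bidirectionally against DMSO as negative control.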

[20] = molecular target: human Vitamin D Receptor (VDR), VDR (gene 7421) (UniProt P11473); experiment: ATG_VDR_TRANS: Attagene TRANS-FACTORIAL HepG2 Assay for human Vitamin D Receptor (VDR) (AID 2283022; active means hit-call score of the fitted dose curve at least 0.9, where 1 is the maximum)
Method in brief: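 RT-PCR/capillary electrophoresis read-out of reporter mRNA induction in transiently transfected HepG2; 24 h dosing; chimeric NR-Gal4 (TRANS format); gain-of-signal fit against DMSO baseline.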

Measured: AC50

human Vitamin D Receptor (VDR), VDR (gene 7421), sequence (P11473 whole entry, looked up, the tested form may be a part): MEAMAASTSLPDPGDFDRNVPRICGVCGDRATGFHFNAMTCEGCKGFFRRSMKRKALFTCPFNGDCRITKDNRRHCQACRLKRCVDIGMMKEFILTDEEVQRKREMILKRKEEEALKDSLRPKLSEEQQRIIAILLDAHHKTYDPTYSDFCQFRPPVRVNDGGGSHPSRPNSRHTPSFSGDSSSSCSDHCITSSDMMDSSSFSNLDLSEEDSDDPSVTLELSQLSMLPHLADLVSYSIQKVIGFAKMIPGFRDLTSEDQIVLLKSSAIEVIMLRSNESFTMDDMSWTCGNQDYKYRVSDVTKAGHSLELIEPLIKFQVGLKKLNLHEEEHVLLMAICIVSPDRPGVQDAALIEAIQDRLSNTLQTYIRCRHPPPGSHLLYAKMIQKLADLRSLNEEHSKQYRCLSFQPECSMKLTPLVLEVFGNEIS

CCOC(=O)C1=NN(c2ccc(Cl)cc2Cl)C(C)(C(=O)OCC)C1 (centres undefined)
active: [3] 20 µM | [4] 37.5 µM
not listed: [18] | [19] | [20]
inactive: all other assays above

CC(C)c1cccc(C(C)C)c1N
active: [4] 37.5 µM | [19] 33.5 µM | [11] 32 µM
not listed: [20]
inactive: all other assays above

CC(C)CCCCCOC(=O)CS
not listed: [18] | [20]
inactive: all other assays above

O=C(OCCc1ccccc1)c1ccccc1
inactive: [20]

Cc1c(O)cccc1O
not listed: [19] | [20]
inactive: all other assays above

CCOC(=O)/C=C\C(=O)OCC
not listed: [18] | [20]
inactive: all other assays above

O=C1CCCCCCCCCCC1
not listed: [20]
inactive: all other assays above

C1CNCCN1
not listed: [18] | [20]
inactive: all other assays above

CC(C)C(=O)OCCc1ccccc1
not listed: [4] | [14] | [19] | [20]
inactive: all other assays above

c1ccc(Nc2cccc3ccccc23)cc1
active: [1] 27.6 µM and 24.6 µM | [2] 36.5 µM and 31.8 µM | [3] 31.8 µM and 34 µM | [5] 35.2 µM and 33 µM | [6] 27.4 µM and 28.4 µM | [8] 35.4 µM and 35.1 µM | [9] 33.2 µM and 32.2 µM | [10] 28 µM and 30.7 µM | [11] 31.4 µM and 28.8 µM | [12] 29.1 µM and 30.6 µM | [15] 12.7 µM and 20.4 µM | [17] 35.2 µM
inactive: [7] | [13] | [16] | [17]

Nc1nc(N)nc(-c2ccccc2)n1
not listed: [4] | [14] | [18] | [19] | [20]
inactive: all other assays above

O=C(Cl)c1c(Cl)c(Cl)c(C(=O)Cl)c(Cl)c1Cl
not listed: [18] | [19] | [20]
inactive: all other assays above

CN1CCN(C)CC1
inactive: [20]

CC=C(C)C(C)=O
active: [12] 20 µM
not listed: [18] | [20]
inactive: all other assays above

CCCCOC(=O)CCC(C)=O
inactive: [20]

c1ccc2c(c1)[nH]c1ccccc12
active: [7] 6.87 µM | [12] 20.1 µM
inactive: [1] | [2] | [3] | [4] | [5] | [6] | [7] | [8] | [9] | [10] | [11] | [12] | [13] | [14] | [15] | [16] | [17]

CCC1(C)C(=O)N(Cl)C(=O)N1Cl (centres undefined)
not listed: [19] | [20]
inactive: all other assays above
